Values joined by “and” are separate entries in the source; they are usually repeats but may differ in a detail not shown here. Identical values can stand only once. Active and inactive are the calls of the source. Unless noted, no stated cut-off is given here; in the data, active means inhibition above about 80%; inactive means the rest.

Test [1] in a line: galactose survival enhancers in mitochondrial complex I cybrids – cell-based, galactose medium, ATP luminescence, primary screen (AID 1645843;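 active means z-score of at least 1.8 in each of two replicates, scored against plate mean and spread of sample wells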;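 further: positive z means more ATP and so rescue of galactose-driven cybrid death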). To be noted: complex I mutant cybrid cells, 72 h, stronger effect = higher value.
The nature of test [2]: growth inhibition, single agent or in combination, cell-based, chromothripsis tumors, cisplatin or BGB combos (AID 1671449).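 Further: cells exposed for 96 hours; 0% = vehicle DMSO and 100% = killing by high DMSO.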 Particulars: LFS_MB_P medulloblastoma cells.
Test [3] can be described thus: growth inhibition, single agent and combos, cell-based, chromothripsis tumors, cisplatin or BGB combos (AID 1671450).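 Further: cells exposed to compound for four days; 0% = vehicle DMSO and 100% = cell killing by high DMSO.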 To be noted: HDN33 neuroblastoma cells, stronger effect = higher value.
The nature of test [4]: growth inhibition, single agents and combos, ICB984, cell-based, cisplatin or BGB combos, synergistic combos for chromothripsis tumors (AID 1671451; call rule not given here;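 further: cells exposed for 96 hours before readout; 0% = vehicle DMSO and 100% = killing by high DMSO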). To be noted: ICB984 medulloblastoma cells, drug combinations, stronger effect = higher value.
The nature of test [5]: growth inhibition, single agents and combos, LFS_MB_1R, cell-based, cisplatin or BGB combos, synergistic combos for chromothripsis tumors (AID 1671452).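 Further: cells exposed for 96 hours before readout.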 Particulars: LFS_MB_1R medulloblastoma cells, stronger effect = higher value.
Test [6] is described as follows: growth inhibition, single agents and combos, HTB85, cell-based, BGB or cisplatin IC20 combos, synergistic combos for chromothripsis tumors (AID 1671453).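 Further: cells exposed for 96 hours before readout; 0% = vehicle DMSO and 100% = high DMSO killing control.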 To be noted: HTB85 osteosarcoma cells, drug combinations, stronger effect = higher value.
A short description of test [7]: growth inhibition, single agents and combos, CRL2098, cell-based, BGB or cisplatin IC20 combos, synergistic combos for chromothripsis tumors (AID 1671454).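 Further: cells exposed for 96 h before readout; 0% = vehicle DMSO and 100% = killing by high DMSO.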 To be noted: CRL2098 osteosarcoma cells, drug combinations, stronger effect = higher value.
Test [8] in a line: growth inhibition, single agents and combos, HD-MB03, cell-based, BGB or cisplatin IC20 combos, synergistic combos for chromothripsis tumors (AID 1671455; in the data active means inhibition above about 83%;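 further: 0% = vehicle DMSO and 100% = high DMSO as cytotoxic control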). To be noted: HD-MB03 medulloblastoma cells, stronger effect = higher value.
Test [9] is described as follows: growth inhibition, single agents and combos, UWB1.289, cell-based, BGB or cisplatin combos, synergistic combos for chromothripsis tumors (AID 1671456).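 Further: cells exposed to compound for four days; 0% = vehicle DMSO and 100% = killing by high DMSO.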 To be noted: UWB1.289 ovarian carcinoma cells, stronger effect = higher value.
Test [10] in a line: growth inhibition, single agents and combos, LFS_MB_2R, cell-based, cisplatin combos, synergistic combos for chromothripsis tumors (AID 1671457).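 Further: cells exposed to compound for four days before readout.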 To be noted: LFS_MB_2R medulloblastoma cells, stronger effect = higher value.
A short description of test [11]: growth inhibition, MDA-MB-436, cell-based, BGB or cisplatin combos, synergistic combos for chromothripsis tumors (AID 1671458; call rule not given here;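 further: cells exposed for 96 hours; 0% = vehicle DMSO and 100% = killing by high DMSO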). To be noted: MDA-MB-436 breast carcinoma growth inhibition, drug combinations, stronger effect = higher value.
Test [12] can be described thus: UWB1.289_BRCA1 ovarian cancer growth, cell-based, BGB or cisplatin combinations (AID 1671459). To be noted: UWB1.289 BRCA1 ovarian carcinoma, drug combinations, stronger effect = higher value.
Test [13] can be described thus: drug combination toxicity in non-malignant astrocytes – cell-based, BGB or cisplatin IC20 combos, cytotoxicity control for chromothriptic childhood tumor combination screen (AID 1671460).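 Further: cells exposed to compounds for 96 hours before viability readout; 0% = vehicle and 100% = killing control.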 To be noted: Human astrocytes, viability inhibition, drug combinations, at 0.5 µM, stronger effect = higher value.
A short description of test [14]: BT084 cell growth, single and combined drugs, ICGC_MB145, cisplatin and BGB IC40 combos (AID 1671461).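 Further: cells exposed to drugs for 96 hours; 0% = vehicle DMSO and 100% = high DMSO full killing control.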 Particulars: BT084 medulloblastoma cells, drug combinations, stronger effect = higher value.
The nature of test [15]: RCMB18 cell growth, single agent and combined, cisplatin and BGB IC40 combos (AID 1671462).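 Further: cells exposed to compound for four days.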 To be noted: RCMB18 medulloblastoma cells, stronger effect = higher value.
A short description of test [16]: CRL1545 cell growth, single agent and combined, cisplatin and BGB IC20 combos (AID 1671464).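 Further: cells exposed to compound for 96 hours before readout; 0% = vehicle DMSO and 100% = high DMSO killing control.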 To be noted: CRL1545 osteosarcoma cells, stronger effect = higher value.
The mark [17] stands for this setting: measured here: combination with BGB IC40, at 0.05 µM.
Setting [18] is: measured here: with BGB IC20 combination, at 0.5 µM.
Setting [19] is: measured here: with cisplatin IC20 combination, at 0.5 µM.
The mark [20] stands for this setting: measured here: combination with cisplatin, at 0.5 µM.
The mark [21] stands for this setting: measured here: combination with cisplatin, at 5 µM.

As for `COc1cc(N2CCN(Cc3ccc(F)cc3)C(=O)C2)ncn1`, the z-score in [1] was -0.36 (inactive).
Regarding `CCCCCCCCCC(=O)N[C@@H](Cc1c[nH]c2ccccc12)C(=O)N[C@@H](CC(N)=O)C(=O)N[C@@H](CC(=O)O)C(=O)NC1C(=O)NCC(=O)N[C@@H](CCCN)C(=O)N[C@@H](CC(=O)O)C(=O)N[C@H](C)C(=O)N[C@@H](CC(=O)O)C(=O)NCC(=O)N[C@H](CO)C(=O)N[C@@H](C(C)CC(=O)O)C(=O)N[C@@H](CC(=O)c2ccccc2N)C(=O)OC1C` (stereo partly specified), the inhibition in [2] (at 0.5 µM, stronger effect = higher value) is -27.6% (inactive) and -32.6% (inactive); in test [2] (measured here: combination with BGB IC20, at 0.005 µM) it was 1.22% and 8.36%; in [2] (measured here: combination with BGB IC40, at 0.005 µM), -33.3% and -6.15%; in test [2] (setting [17]) it was -27.1% and -21.6%; in test [2] (measured here: combination with cisplatin, at 0.5 µM, stronger effect = higher value), -42.5% and -64.3%; in test [2] (measured here: combination with cisplatin, at 5 µM, stronger effect = higher value), -23.7% and -0.57%. Besides, the inhibition in test [3] (BGB combo, at 5 µM) is -9.1% and -17.9%; in test [3] (at 0.5 µM), -7.65% (inactive) and -14% (inactive); in [3] (cisplatin combo, at 5 µM) it was 17.9% and -21%; in [3] (setting [18]), -19% and -14.2%; in [3] (setting [19]), 5.61% and -17.4%; in [3] (single agent, at 5 µM) it was 5.14% and 4.37%. Further, the inhibition in [4] (BGB IC20 combo, at 0.005 µM) is -14.8% and 0.272%; in test [4] (BGB IC40 combo, at 0.005 µM), -10.2% and -12.9%; in test [4] (BGB IC40 combo, at 0.05 µM), -9.03% and -26.8%; in test [4] (at 0.5 µM) it was -38.5% (inactive) and -18.4% (inactive); in [4] (cisplatin combo, at 0.05 µM) it was -12.1% and -31.4%; in test [4] (cisplatin combo, at 0.5 µM), -42.4% and -16.6%. The inhibition is -27.4% and -22.6% in test [4] (cisplatin combo, at 5 µM); -18.7% and 2.31% in [4] (measured here: 5 uM single agent, at 5 µM); -6.57% (inactive) and -6.58% (inactive) in [5] (at 0.5 µM); -2.79% and -15.2% in test [5] (setting [17]); 7.06% and -22.9% in test [5] (setting [20]); -14.1% and 4.93% in [5] (setting [21]). The inhibition is -0.19% (inactive) and -22.1% (inactive) in [6] (at 0.5 µM); 1.21% and -18.4% in test [6] (measured here: with BGB IC20, at 0.5 µM); 41% and -9.81% in test [6] (measured here: with BGB IC20, at 5 µM); -11.7% and -35.1% in test [6] (measured here: with cisplatin IC20, at 0.5 µM); -35% and -23.5% in test [6] (measured here: with cisplatin IC20, at 5 µM); -14.9% and -5.13% in test [6] (single agent, at 5 µM). Moreover, the inhibition is -34.4% (inactive) and -31.7% (inactive) in test [7] (at 0.5 µM); -39.7% and -27.2% in test [7] (measured here: combination with BGB at IC20, at 0.5 µM); -14% and -62.4% in [7] (measured here: combination with cisplatin at IC20, at 0.5 µM); -9.94% (inactive) and -8.88% (inactive) in test [8] (at 0.5 µM); -6.42% and -16.2% in [8] (measured here: combo with BGB at IC20, at 0.5 µM); -14.7% and -5.25% in test [8] (measured here: combo with cisplatin at IC20, at 0.5 µM). For the same compound, the inhibition was 10.2% (inactive) and 12.2% (inactive) in [9] (at 0.5 µM); -9.69% and -2.7% in test [9] (measured here: inhibition with BGB combination, at 0.05 µM); -15.8% and -25.8% in [9] (measured here: inhibition with cisplatin combination, at 0.05 µM); -23.5% (inactive) and -6.81% (inactive) in test [10] (at 0.5 µM); -31.3% and -1.96% in [10] (setting [20]); -80.2% and 9.2% in test [10] (setting [21]). Moreover, the inhibition in [11] (at 0.5 µM) was -16.9% (inactive) and 1.2% (inactive); in test [11] (measured here: BGB combination, at 0.5 µM), -8.45% and 11.2%; in test [11] (measured here: BGB combination, at 5 µM) it was -21.2% and 5.73%; in test [11] (measured here: cisplatin combination, at 0.5 µM), -33.4% and -3.35%; in [11] (measured here: cisplatin combination, at 5 µM), -35% and -1.3%; in [12] (BGB combination, concentration series, at 5 µM), 0.446% and -9.8%. The inhibition in test [12] (at 0.5 µM) was -0.18% (inactive) and -1.59% (inactive); in test [12] (cisplatin combination, concentration series, at 5 µM) it was 29.6% and 3.48%; in [13], -6.51% (inactive) and -21.5% (inactive); in test [13] (measured here: combo with BGB IC20), -8.41% and -24.6%; in test [13] (measured here: combo with cisplatin IC20) it was -7.76% and -27.2%; in [14] (at 0.5 µM) it was -50.8% (inactive) and -0.72% (inactive). Besides, the inhibition is -32.6% and -11.3% in test [14] (cisplatin combination, at 0.5 µM); -30.3% and -7.6% in test [14] (cisplatin combination, at 5 µM); -7.72% and 14.6% in test [14] (measured here: BGB IC40 combination 0.05 uM, at 0.05 µM); -22.5% and -17.6% in test [14] (single agent, at 5 µM); -14.5% (inactive) and -23% (inactive) in [15] (at 0.5 µM); -29.9% and -45.9% in [15] (cisplatin combo, at 5 µM). Also, the inhibition in test [15] (measured here: BGB IC40 combination, at 0.05 µM) was -12.3% and 4.76%; in [15] (setting [20]) it was -0.362% and -63.9%; in test [15] (single agent, at 5 µM), -26.6% and -8.51%; in [16] (at 0.5 µM) it was 12.4% (inactive) and 0.47% (inactive); in [16] (setting [18]), 12.1% and 6.43%; in [16] (setting [19]), 10.6% and -4.18%. The inhibition in test [16] (single agent, at 0.05 µM) was -15.3% and 8.61%; in test [16] (single agent, at 5 µM), 20.8% and -15.6%.
Regarding `CCCOC1CCCN(C2CCN(c3ccc(F)c(F)c3)CC2)C1` (stereo unspecified), in [1], the z-score was -0.725 (inactive).
In the case of `COc1cccc(OC)c1-c1noc(CCN2C(=O)COc3ccccc32)n1`, the z-score in test [1] was 1.39 (inactive).

For orientation: inhibition means the drop in the measured response relative to a control, in per cent.
